Screening data from PubChem BioAssay.
KB-3-1 cytotox: kills parental KB-3-1 adenocarcinoma cells. KB-3-1 viability, CellTiter-Glo ATP luminescence, 72 h. Potency, µM (series often up to 46.1 µM), hits mostly cytotoxic. hit rate 1.4% among 400,000; also: nearly all actives have a fitted effect of over 60% in size
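Multi-concentration cytotoxicity screen in KB-3-1 cells grown in DMEM lacking phenol red with 10% FBS. After 72 h at 37 °C with compound, ATP-dependent luminescence was recorded.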
HT1080 IDH1KD tx: HT-1080 IDH1 knockdown cell toxicity (counter line); hit rate 2% among 360,000; AID 686971; Potency, µM (highest dose often 46.1 µM), most hits filed as cytotoxic; HT-1080 IDH1 knockdown viability, ATP luminescence, 48 h
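After a 2 h attachment period, IDH1KD HT-1080 cells took pin-transferred compound for 48 h at 37 °C; ATP-based luminescence after 10 min room-temperature reagent incubation reported viability.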
KB-V1 cytotox: KB-V1 MDR subline cytotoxicity; KB-V1 MDR cells viability, CellTiter-Glo, 72 h; Potency, µM (titrated, usually from 46.1 µM), usual class: cytotoxic; hit rate 3.4% among 400,000; AID 1347076; also: nearly all actives have a fitted effect of over 60% in size
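KB-V1, DMEM (no phenol red) + 10% FBS; cpd pin-transferred, titration series; 72 h, 37 degrees C; CellTiter-Glo, luminescence. Data normalized, curve-fit.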
MCF10A rereplic: induces DNA re-replication in MCF 10a normal breast cells | MCF 10A DNA re-replication, Hoechst nuclear intensity, 48 h | Potency, µM (doses to about 46.1 µM), usual class: activators | hit rate 2.9% among 350,000; also: nearly all actives have a fitted effect of over 50% in size
SW480 rerep: DNA re-replication induction in SW480 cells; AID 624297; SW480 DNA re-replication, Hoechst DNA content imaging, 48 h; hit rate 1.8% among 340,000; Potency, µM (doses to about 46.1 µM), hits mostly activators; also: nearly all actives have a fitted effect of over 55% in size
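Image-based read-out: total Hoechst fluorescence of nuclei (405 nm excitation, 500-530 nm emission), with hits raising the fraction of high-intensity nuclei. SW480 colon cells incubated 48 hr with compounds at 37 C.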
HT1080-NT tox: kills 2HG-producing HT-1080-NT fibrosarcoma cells. HT-1080-NT fibrosarcoma viability, CellTiter-Glo ATP luminescence, 48 h. Potency, µM (series often up to 46.1 µM), hits mostly cytotoxic. hit rate 1.6% among 360,000;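 also: NT is the 2HG producing partner of a matched IDH1 knockdown line; nearly all actives have a fitted effect of over 55% in size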
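Viability by CellTiter-Glo luminescence after 48 h compound exposure at 37C of HT-1080-NT cells (750/well, RPMI, 5% FBS). % activity scaled between DMSO wells and medium-only wells, then curve-fitted and categorized by curve class.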
Each line names hits and unclear results; the compound was inactive in the other large screens; ! = a repeat was not active. Sampled rows, rich in hits. Any-hit rate of the full collection: about 8%. Calls follow the shape of the dose curve; as a rule, active = well fitted curve in the direction sought with a large enough effect; inconclusive = small, poorly fitted or top-dose-only effect, or another doubt; inactive = no such curve, though single readings can be large; an effect the other way counts as inactive or inconclusive.

CCOc1ccccc1OCCCCOc1ccccc1F	none
CCN1CCN(Cc2c(O)ccc3c(C)c(-c4ccccc4)c(=O)oc23)CC1	none (no result: HT1080 IDH1KD tx, MCF10A rereplic, SW480 rerep, HT1080-NT tox)
O=C(Nc1ncc(S(=O)(=O)c2ccc([N+](=O)[O-])cc2)s1)c1ccc2ccccc2c1	MCF10A rereplic inconclusive
CCN(CC)CCOc1ccc(/C(=C(/Cl)c2ccccc2)c2ccccc2)cc1	KB-3-1 cytotox inconclusive, HT1080 IDH1KD tx 18.4µM!, KB-V1 cytotox inconclusive, MCF10A rereplic 4.11µM!, HT1080-NT tox 18.4µM
O=C(NNc1cc(C(F)(F)F)nc2ccccc12)Nc1cccc(Cl)c1	HT1080 IDH1KD tx 21µM, MCF10A rereplic inconclusive, HT1080-NT tox inconclusive
Cc1ccc(C(=O)Nc2ccccc2C(=O)NCc2ccccc2)cc1	KB-V1 cytotox 4.61µM
COc1ccc(NC2=C(C(C)=O)C(c3ccccc3)C(C(C)=O)C(C)(O)C2)cc1 (configuration not stated)	KB-3-1 cytotox inconclusive
Cc1cc(NC(=O)CSc2nnnn2C)n(-c2ccccc2)n1	MCF10A rereplic 6.51µM, SW480 rerep 4.11µM
Cc1ccc(CNC(=O)C2CCCN(S(=O)(=O)c3c(C)n[nH]c3C)C2)cc1 (configuration not stated)	MCF10A rereplic inconclusive, SW480 rerep inconclusive
Cc1cc(C)c2[nH]c(=O)c(CN(CC3CCCO3)C(=S)Nc3ccccc3)cc2c1 (configuration not stated)	none
COc1ccc(-c2sc3cc(OC)c(OC)cc3c2C#CCO)cc1	HT1080 IDH1KD tx inconclusive, SW480 rerep 3.26µM
O=C(O)c1n[nH]c2c1CCCC2	none
Cc1onc(-c2ccccc2Cl)c1C(=O)Nc1ccc(S(=O)(=O)NCC2CCCO2)cc1 (configuration not stated)	HT1080 IDH1KD tx inconclusive, KB-V1 cytotox inconclusive, MCF10A rereplic inconclusive, SW480 rerep inconclusive, HT1080-NT tox inconclusive
Cc1ccc(C(=O)N2CCC(C(=O)c3ccc(F)cc3)CC2)cc1	KB-V1 cytotox inconclusive
CCC(Sc1nc(-c2ccccc2)c(C#N)c(=O)[nH]1)C(=O)Nc1cc(C)on1 (configuration not stated)	none
Cc1ccc(N=C2CCCN2Cc2ccccc2)c(C#N)c1	KB-3-1 cytotox inconclusive, KB-V1 cytotox 18µM
COC(=O)c1c(C(=O)c2ccc(Br)cc2)n(C)c2ccccc12	KB-3-1 cytotox inconclusive, KB-V1 cytotox 21µM
Cc1ccc([N+](=O)[O-])cc1NC(=O)CNC1CCCCC1	none
COc1ccc(NC(NC(=O)c2ccc(OC)cc2)C(Cl)(Cl)Cl)cc1 (configuration not stated)	KB-V1 cytotox inconclusive
O=C1c2ccccc2C(=O)N1CCc1c[nH]c2ccc(O)cc12	KB-V1 cytotox inconclusive, SW480 rerep 3.7µM
Cc1ccc(CN(C)C(=O)c2ccc(S(=O)(=O)N(C)c3ccccc3)cc2)o1	MCF10A rereplic inconclusive, SW480 rerep 8.2µM
O=C(Nc1nnc(-c2ccccc2)o1)c1cc(Cl)sc1Cl	KB-3-1 cytotox inconclusive, MCF10A rereplic inconclusive
CC1(C)Cc2c(sc(NC(=O)c3ccco3)c2C#N)C(C)(C)N1	KB-V1 cytotox 18µM
CC(c1n[nH]c(=S)n1Cc1ccccc1)N(C)C (configuration not stated)	HT1080-NT tox inconclusive
O=C(CSc1nnc(-c2ccccc2)o1)NCC1CCCCC1	none
Cc1cc(-n2c(C)cc(C(=O)CSc3nnnn3-c3ccc(Cl)cc3)c2C)no1	MCF10A rereplic 6.5µM
COc1ccc(OC)c(S(=O)(=O)N2CCC(C(=O)Nc3cccc(C)c3)CC2)c1	KB-V1 cytotox inconclusive
O=C(c1cc([N+](=O)[O-])ccc1N1CCOCC1)N1CCCCC1	KB-3-1 cytotox inconclusive
CC(=O)Nc1nonc1-c1nnc(SCC(=O)Nc2cccc(C)c2C)n1-c1ccccc1	none (no result: HT1080 IDH1KD tx, MCF10A rereplic, SW480 rerep, HT1080-NT tox)
COc1ccc(OC)c(C2=NOC(C(=O)NCc3ccco3)C2)c1 (configuration not stated)	KB-3-1 cytotox inconclusive, HT1080 IDH1KD tx inconclusive, KB-V1 cytotox 16µM, MCF10A rereplic 13µM, SW480 rerep inconclusive
Cc1ccc(-n2nnnc2-c2cnc3ccc(Cl)cc3c2-c2ccccc2)cc1	KB-3-1 cytotox 7.31µM, KB-V1 cytotox inconclusive, MCF10A rereplic 20.6µM, SW480 rerep inconclusive
Cc1cc(C)nc(NS(=O)(=O)c2ccc(NC(=O)COc3ccccc3F)cc2)n1	none
Cc1cccc(N2CCN(C(=O)c3ccc(CS(=O)Cc4ccc(Cl)cc4)o3)CC2)c1C (configuration not stated)	MCF10A rereplic inconclusive
COc1ccc(S(=O)(=O)Nc2ccccc2C(=O)N2CCCC2)cc1OC	none
CC1CCCCC12NC(=O)N(CC(=O)Nc1ccccc1F)C2=O (configuration not stated)	KB-V1 cytotox inconclusive
Cc1noc(C)c1COc1ccccc1C(=O)Nc1cccc(S(=O)(=O)N(C)C)c1	KB-V1 cytotox 15µM
CN(C)CCN(Cc1ccccc1)S(=O)(=O)c1ccc(-c2ccc(=O)[nH]n2)s1	none
CCCCCn1c2c(c(=N)c3ccccc31)CCC2	KB-3-1 cytotox 3.7µM, HT1080 IDH1KD tx 2.9µM, KB-V1 cytotox inconclusive, HT1080-NT tox inconclusive
Nc1nc(CCl)nc(Nc2cccc3ccccc23)n1	KB-3-1 cytotox inconclusive, HT1080 IDH1KD tx inconclusive, KB-V1 cytotox inconclusive, MCF10A rereplic inconclusive, SW480 rerep inconclusive, HT1080-NT tox 0.517µM
COc1ccc(/C=N/Nc2cc(N3CCCC3)nc(N3CCCC3)n2)cc1	KB-3-1 cytotox inconclusive, HT1080 IDH1KD tx 16.4µM, KB-V1 cytotox inconclusive, MCF10A rereplic 18.4µM, SW480 rerep 9.2µM, HT1080-NT tox 13µM
Cc1cccc(NC(=O)CSc2ncnc3nc[nH]c23)c1C	MCF10A rereplic 23µM, SW480 rerep inconclusive
